Assay results reported in PubChem BioAssay (NCI).
“And” between values parts separate entries of the source, which are not always exact repeats. Equal values may be shown once. The panel holds about 83,000 compounds, 20% with a hit somewhere; the sample as a whole holds those more often.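 Step 1: grow cells in 96-well plates. Step 2: add test compound at a single concentration. Step 3: incubate 48 h. Step 4: record percent growth.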 The source made the active and inactive calls. The calls were made as follows: active = growth percent below 10; inactive = the rest.

System: SN12C renal
Assay: NCI-60 one-dose screen, 48 h (100 = growth as untreated, 0 = no growth, -100 = all killed)
Settings: 10 µM unless noted

Structure (SMILES)	growth
O=C(NNC(=O)c1ccc(OCc2nc3ccc(Cl)cc3[nH]2)cc1)Nc1ccc(Cl)c(Cl)c1	76.7% (inactive)
Clc1ccc(-c2nc3c4c(-c5ccccc5)c(-c5ccccc5)n(Cc5ccccc5)c4ncn3n2)cc1	0.356% (active)
COc1c(B(O)O)cc(F)cc1-c1nc2c(F)cc3[nH]ncc3c2c2c1CCCC2	17.2% (inactive)
C/C(=N\Nc1ccc(C(=O)O)cc1)c1cnn(-c2cc(=O)[nH]c3ccc(C)cc23)c1C	92.6% (inactive)
O=C1Nc2cc(-c3ccc(NS(=O)(=O)c4ccc([N+](=O)[O-])cc4)cc3)ccc2/C1=C/c1ccc[nH]1	-17.7% (active)
COc1ccc(NC(=O)CSc2nnc(-c3ccc(-c4nc5ccc(Cl)cc5[nH]4)cc3)o2)cc1	6.13% (active)
COc1ccc2[nH]c(O)c(N=Nc3nc(-c4ccc(C#N)cc4)cs3)c2c1	20.3% (inactive)
COc1ccc(-c2nc3ccc(-c4nnc(SCC(=O)Nc5ccc(/C(C)=N\O)cc5)o4)cc3[nH]2)cc1	80.1% (inactive)
CCCCCCCCCCCCCCCCCC(=O)Nc1ccc(OC)cc1	99.7% (inactive)
CCN1C(=O)N(CC)C2NNC(Sc3c(C(=O)O)c4ccccc4n(CCC(C)C)c3=O)=NC21 (stereo not given)	16.3% (inactive)
COc1ccc(/C=C/c2nc3ccccc3n3c(-c4cccc([N+](=O)[O-])c4)nnc23)cc1	-72.2% (active)
COc1ccc(NC(=O)N/N=C/c2c[nH]c3ccccc23)cc1	34.4% (inactive)
CCC(=O)c1cc(C(=O)OC)c2ccc3c4ccccc4ccc3n12	57.9% (inactive)
Cc1oc(-c2ccccc2)nc1CN[C@@H]1C[C@@H]2C[C@H]([C@H]1C)C2(C)C	10.1% (inactive)

System: UO-31 renal
Assay: as above
Settings: 10 µM unless noted

Structure (SMILES)	growth
C=CC(=O)N1CCN(c2ccc3nc4c(nc3c2C(F)(F)F)C(=O)c2ncccc2C4=O)CC1	35.7% (inactive)
O=C(N/N=C/c1ccc(-c2cccc([N+](=O)[O-])c2)s1)c1[nH]c2ccc(Br)cc2c1-c1ccccc1	82.1% (inactive)
CCCCNc1ccc2c3c(cccc13)C(=O)N(NCC(O)COc1ccc3c(C)cc(=O)oc3c1)C2=O (stereo not given)	43.5% (inactive)
CC(=O)Nc1cccc(-n2c(COc3ccc(Br)cc3)nc3ccccc32)c1	69.3% (inactive) and 86.1% (inactive)
CC(=O)c1c2c(c3ccc4c5ccccc5ccc4n13)C(=O)c1ccccc1C2=O	59.3% (inactive)
CC1=NN(C2=NC(=O)C(CC(=O)Nc3ccccc3C(F)(F)F)S2)C(c2ccc(N(C)C)cc2)C1 (stereo not given)	41.6% (inactive)
Cc1ccc(C2CC(c3ccc(NC(=O)Nc4ccccc4)cc3)=NN2c2ccc(S(C)(=O)=O)cc2)cc1 (stereo not given)	3.37% (active)
O=C(CSc1nc2sc3c(c2c(=O)n1-c1ccc(Cl)cc1)CCCC3)N/N=C/C=C/c1ccccc1	85.1% (inactive)
O=C(COc1ccc(/C=C2/C(=O)Nc3ccc(Cl)cc32)cc1)Nc1ccc(Br)cc1	-73.7% (active)
CC(C)(C)OC(=O)N1CCC2(CC1)Oc1ccccc1[C@H]1CC(c3ccc(Br)cc3)=NN12	43% (inactive)
N#Cc1c(-c2ccc(F)cc2)nc(SCc2ccc(F)cc2)nc1N1CCNCC1	8.26% (active)
Cc1ccc(/C=C/C(=O)c2ccc(S(=O)(=O)NCCNc3nc(N(C)C)nc(N4CCOCC4)n3)cc2)cc1	73.2% (inactive)
ClC(Cn1ncc2c(Nc3cccc(Br)c3)nc(SCCN3CCOCC3)nc21)c1ccc(Br)cc1 (stereo not given)	-65.7% (active)
COc1ccc(N=Nc2c(N)nn3c(N)c(C#N)c(-c4ccccc4)nc23)cc1	28.4% (inactive)
Cc1cccc(-c2ccccc2Oc2ccc3nnc(Cl)n3n2)c1	90.6% (inactive)
CCN1CCN(Cc2ccc(C(=O)Nc3cccc(Nc4ccc5c(OC)cccc5n4)c3)cc2C(F)(F)F)CC1	-85.8% (active)
N#CCc1nnc(NC(=O)c2ccc(-n3c(=O)[nH]c4ccccc4c3=O)cc2)s1	66.7% (inactive)
COc1cc(NC(=O)CSc2nnc(-c3ccc(-c4nc5ccc(Cl)cc5[nH]4)cc3)o2)cc(OC)c1OC	64% (inactive)
c1n[nH]cc1-c1nc2ccc3cn[nH]c3c2c2c1CCCC2	61.1% (inactive)
Cc1ccccc1NC(=O)c1cccc(NC(=O)CCl)c1	71.3% (inactive)
COc1ccc(-c2cc(-c3cc(OC)c(OC)c(OC)c3)[nH]c(=O)c2C#N)cc1	-24.9% (active)
